# USP28 block: human USP28 deubiquitinase inhibition | purified USP28, Ub-rhodamine cleavage fluorescence, 30 min | inhibition, % at 25 µM | hit rate 3% among 47,000
# USP17 block: inhibitors of human USP17 deubiquitinase | A8MUK1 | inhibition, % at 50 µM | purified USP17, Ub-rhodamine cleavage fluorescence, 3 h | hit rate 6.5% among 47,000
# OTUD3 block: human OTUD3 deubiquitinase inhibition. Q5T2D3. purified OTUD3, Ub-rhodamine fluorescence, 2 h. inhibition, % at 25 µM. hit rate 0.7% among 47,000. AID 1645858
# USP30 block: human USP30 deubiquitinase inhibition; Q70CQ3; purified USP30, Ub-rhodamine cleavage fluorescence; inhibition, % at 25 µM; hit rate 5.3% among 47,000; AID 1645860
# The depositor's hits bear a star; i = inactive; nt = no result shown. Most compounds without a hit are left out; they make up all but 11% or so of the library. No stated cut-off is given here; in the data, active means inhibition above about 30%; inactive means the rest.
SMILES,USP28 block,USP17 block,OTUD3 block,USP30 block
CN(Cc1cc(=O)n2ccsc2n1)c1ccccc1,-9,1,-14,-71
CC(=O)N[C@@]12CCN(Cc3ccccc3OC3CCCC3)C[C@@H]1CN(C(C)=O)C2,-12,-27,-6,-32
CC(C)N1C(=O)C2COCCN2C(=O)c2cc3c(cc21)OCO3 (stereo not drawn),nt,37*,18,nt
Cc1nn(C(C)(C)C)c(OC(=O)c2ccccc2C(F)(F)F)c1S(=O)(=O)c1ccccc1,16,11,16,16
Cc1cccc(N2CCCn3c2nc2c3c(=O)n(CC(=O)OCc3ccccc3)c(=O)n2C)c1,6,-3,8,-24
COc1cc2c(cc1OC)-c1cc(Oc3ccc4cccnc4c3)nc(=O)n1CC2,5,49*,-10,-38
O=c1c2[nH]c3ccc(Br)cc3c2ncn1CCN1CCNCC1,12,38*,18,40*
Cc1cc(C)c(NC(=O)Cn2c(SCc3cccc(F)c3)nc3cccnc32)c(C)c1,40*,64*,18,73*
Cc1ccc(S(=O)(=O)N(C)C)cc1NC(=O)Cc1ccc(Cl)c(Cl)c1,93*,14,10,25
O=C(CSc1cc(N2CCCCC2)ncn1)Nc1ccc2c(c1)OCCO2,49*,-9,-5,-12
CCC(=O)Nc1cccnc1-c1ccc(C(=O)Nc2ccc3c(c2)OCO3)cc1,40*,nt,5,5
CNC(=O)C1Cn2ccnc2C2(CCN(C(=O)c3ccccc3)CC2)O1 (stereo not drawn),10,-1,6,11
O=C(CCCc1ccccc1)N1CCN(c2ccc(-c3ccc4c(c3)OCO4)nn2)CC1,19,24,9,30*
COc1ccc(C(=O)Nc2ccc3nc(C)c(C)nc3c2)cc1,21,-5,-5,-10
O=C(Cn1cccc1-c1nnc(-c2ccccc2)o1)Nc1ccccc1,nt,22,4,nt
CCn1cc2c(n1)C(COC)CN(C(=O)c1cc(C)nn1CC)C2 (stereo not drawn),25,65*,11,54*
O=C(O)c1ccc(CN(Cc2ccccc2)S(=O)(=O)c2ccc(Cl)cc2)cc1,13,-3,6,3
CCOc1ccc2nc(C(=O)NCc3ccc4c(c3)OCO4)cn2n1,28,32*,24,41*
COc1ccc(S(=O)(=O)Nc2ccc3c(c2)CCCN3S(C)(=O)=O)cc1OC,-14,-5,-3,-6
COCCN1C(=O)c2ccccc2C(C(=O)Nc2ccc(NC(C)=O)cc2)C12CCCCC2 (stereo not drawn),nt,12,0,nt
Cc1ccc(NC(=O)CC(c2ccc(F)cc2)N2Cc3ccccc3C2=O)nc1 (stereo not drawn),16,1,8,11
COc1ccc(NS(=O)(=O)c2cc(NC(=O)/C=C/c3ccco3)ccc2N2CCCC2)cc1,57*,75*,44*,55*
COc1ccc(Nc2nc(C(=O)NCc3ccccc3)cc3occc23)cc1,24,57*,12,-12
COc1ccc(C(=O)Nc2ccc(-c3ccccc3)cc2)cc1OC,-1,11,3,3
CSc1nnc(-c2ccc(C(C)(C)C)cc2)n1Cc1ccccc1,6,14,4,33*
SMILES,USP28 block,USP17 block,OTUD3 block,USP30 block
COc1ccc(C(=O)NC(Cc2ccccc2)c2nc3ccccc3[nH]2)c(OC)c1 (stereo not drawn),28,71*,-2,1
CC1Oc2ccccc2N(C(C)C(=O)O)C1=O (stereo not drawn),20,0,13,-25
O=C(c1ccco1)N1c2ncnn2C2(CCCCC2)[C@@H]2CCCC[C@@H]21,-2,0,2,4
COc1cc(O)cc2c1C(=O)OC(C)CCCC(O)CCC2 (stereo not drawn),-13,-10,-7,-18
COCCN1C(=O)C[C@@H]2[C@H]1CCN2C(=O)c1ccc2ccccc2n1,2,-2,1,4
CN(C)C(=O)CSc1nnc(-c2cccc(Cl)c2)n1-c1ccc(Cl)c(C(F)(F)F)c1,11,68*,18,47*
O=C(NCCc1ccncc1)C1CN(C(=O)c2ccc(Cl)cc2)CC12CCOCC2 (stereo not drawn),6,18,10,21
Cc1cccc(NC(=O)CSc2nnc(N3CCOCC3)c3ccccc23)c1,7,-1,9,8
COCCN1C(=O)C[C@@H]2[C@H]1CCN2C(=O)c1cncc(C)c1,16,7,15,31*
O=C(/C=C/C=C/C=C/C1CCCCC1)NC1=C[C@@](O)(/C=C/C=C/C=C/C(=O)NC2=C(O)CCC2=O)[C@@H]2O[C@@H]2C1=O,75*,68*,73*,-39
Cc1nn(-c2cc(N3CCOCC3)ncn2)c(C)c1CCC(=O)Nc1ccc(Cl)cc1,5,12,2,-3
O=C(Nc1ccccc1)/C(=C/c1ccco1)n1nnnc1-c1ccccc1,-16,-7,-13,-69
Cc1ccc(CNC(=O)c2cnc3ccccc3n2)cc1,-1,2,30*,-17
CCOC(=O)CCn1c(=O)c2c(nc3oc(C(C)(C)C)cn32)n(C)c1=O,12,15,11,32*
Cc1nc(N2CCCC2)ncc1-c1cc(=O)[nH]c(N2CCc3ccccc3C2)n1,0,78*,0,-28
Cc1cccc(S(=O)(=O)Nc2ccc(-c3nc4ccc(C)cc4s3)cc2)c1,-28,-1,-14,-176
Cc1ccccc1NC(=O)C(C)n1c(=O)cc(-c2ccccc2)c2c(C)nn(C)c21 (stereo not drawn),12,74*,18,26
COc1ccc2c(c1)[nH]c1c(=O)n(Cc3ccccc3)cnc12,0,71*,0,73*
COc1ccc(C(N)=O)c(OCc2noc(-c3ccccc3Cl)n2)c1,-28,-25,-17,-127
O=C(/C=C/c1ccccc1)Nc1cc(S(=O)(=O)Nc2cccc(Cl)c2)ccc1Cl,7,6,0,-12
CN(C)S(=O)(=O)c1ccc(N2CCCC2)c(C(=O)Nc2ccc(-c3cn4ccsc4n3)cc2)c1,32*,52*,5,38*
CCOC(=O)CCc1c(C)c(C#N)c2nc3ccccc3n2c1-n1cnc2ccccc21,13,16,10,-12
COc1ccc(OCc2nn3c(-c4ccccc4Cl)nnc3s2)cc1,19,22,14,32*
O=C1CC(c2ccccc2)S(=O)(=O)c2ccccc2N1Cc1ccccc1F (stereo not drawn),8,39*,8,29
CCOC(=O)C1(Cc2cc(-c3ccc(F)cc3)no2)CCCN(Cc2cnc(C)n2C)C1 (stereo not drawn),16,11,13,36*
Cc1ccc(CNC(=O)CCc2csc(NC(=O)c3ccc(=O)[nH]c3)n2)cc1,23,-11,22,33*
CCNc1cc(N2CCCC(CCC(=O)Nc3cccc(C)c3)C2)ncn1 (stereo not drawn),8,-29,1,0
CC(C)Oc1ccc(C(=O)Nc2cccc(S(=O)(=O)N3CCCC3)c2)cc1,63*,19,15,25
CCc1ccc(NC(=O)CSc2[nH]c(=O)c(C(=O)O)cc2C#N)cc1,48*,42*,28,20

# Compound activity as filed in PubChem BioAssay.
